# Data: ChEMBL document CHEMBL4513216, “Probing the Open Global Health Chemical Diversity Library for Multistage-Active Starting Points for Next-Generation Antimalarials” (ACS Infect Dis, 2020)
# About 8,600 (12%) of roughly 69,000 compounds showed an effect of 50% or more. This is one part of a sample in which strong results are shown more often than they occur.
# Tested on: Plasmodium berghei
# Assay: Screen against P. berghei liver stage (PbLuc), transformed with Luciferase, at 10uM
# Assay type: functional, HepG2
# Settings: tested at 10 uM
row,Structure (SMILES),INHIBITION
1,COc1ccc2c(c1)OCC(Cc1cncc(N)c1)C2 (stereo not given),61.1%
2,Cc1cccc(N2N=C(C(=O)NC(C)Cn3cccn3)CCC2=O)c1 (stereo not given),50.5%
3,OCCN1CCC2(CC1)CC(NCc1ccccn1)c1ccccc1O2 (stereo not given),33%
4,Cc1ccc2cc(C(=O)NCCN3CCS(=O)(=O)CC3)c(C)nc2c1,74.7%
5,O=C1CCCN1CC1CN(C(=O)C2CCOCC2)Cc2nccn2C1 (stereo not given),0.542%
6,Cc1ncnc2c1CCN(c1ccccn1)CC2,-15.6%
7,O=C1CC2(CCCCN2CC2CC2)CN1c1ccccc1 (stereo not given),-31.4%
8,C[C@H](NC(=O)C1CC1)c1nc2cc(-c3ccc(F)cc3)ncn2n1,49.6%
9,Cc1cnc(C(=O)N2CCC3(CC2)CN(c2ccccn2)CCO3)cn1,56.7%
10,c1cnnc(N2CCCC2CNc2ncnc3c2CCC3)c1 (stereo not given),-24.2%
11,Cc1nc(N2CCC(O)(c3ccccc3)CC2)c2c(C)nn(C)c2n1,28.4%
12,COc1ccccc1CN1CC[C@]2(C[C@@H](OC)CO2)C1,-79.4%
13,CC(C)C(=O)N1Cc2ccccc2CC2(CCCCN2C)C1 (stereo not given),53.2%
14,O=C(CC1CCCCC1)N1CCC(c2ncc3c(n2)CCNC3)CC1,47.2%
15,Cc1ccc(C2CN(C(=O)NCc3nnc4ccccn34)CCO2)o1 (stereo not given),61.3%
16,O=C(CSC1CCc2ccccc2NC1=O)NCc1cccs1 (stereo not given),3.13%
17,O=C(c1cc(Cl)c[nH]c1=O)N1C[C@H]2CC[C@@H](C1)N(Cc1ccccc1)C2,-28.7%
18,Cn1nc2c(cc1=O)CN(Cc1nc(-c3cccs3)no1)CC2,26.1%
19,CNC(=O)c1ccc(C2CN(CC(=O)N(C)C)CCO2)nc1 (stereo not given),-3.94%
20,CN(Cc1cccnc1)C[C@H]1OC[C@@H]2CCN(c3ncccn3)C[C@@H]21,14%
21,CC(=O)N1CCC(n2nccc2-c2cnc(N3CCCC3)nc2)CC1,33.7%
22,Cc1cnc(Nc2cccc(C3CCCN3C(=O)CO)n2)s1 (stereo not given),-0.902%
23,CC(C)n1[nH]c(=O)c2c1NC(=O)CSC2c1ccc(OCC(N)=O)cc1 (stereo not given),6.83%
24,CCN(CC)CCCN1CCN(c2nc(C)cnc2C)CC1,71.1%
25,CCOCCCNC(=O)CCCC(=O)n1nc(C)c2ccccc21,32.2%
26,c1cc(N2CCCC2c2cnccn2)ncn1 (stereo not given),-3.31%
27,Cc1ccnc(NC(=O)c2ccc(Cl)o2)c1,32.4%

row,Structure (SMILES),INHIBITION
1,CCNC(=O)[C@@H]1C[C@@H](N)CN1C(=O)CCc1ccc(C)c(C)c1,15.3%
2,CNC(=O)[C@H]1C[C@H]2OCC[C@H]2N(CC2CC2)C1,10.5%
3,CC(C)(C)c1ncc(CNCC2CCCN2c2cccnn2)s1 (stereo not given),31.3%
4,O=C(O)CC1COCCN1Cc1ccccc1OCCc1ccccc1 (stereo not given),1.95%
5,Clc1cccc(C[C@@H]2NCCC[C@@H]2Nc2cccc(Cl)c2)c1,92.6%
6,COc1cccc(OCCN2CC[C@@](O)(C3CCOCC3)[C@H](C)C2)c1,49.3%
7,COC(=O)CCN(C)Cc1cc(Br)cs1,60.2%
8,Cc1cc(C2CCCN2S(=O)(=O)c2cnn(C)c2)on1 (stereo not given),-9.8%
9,Fc1ccc(CN2CCC3(CC2)CC(c2cccnc2)CO3)cc1 (stereo not given),15.4%
10,Cc1nc(CN2CCN(C(=O)CCC(=O)c3ccccc3)CC2)no1,-36.4%
11,CSCC(=O)N(C)Cc1cnn(-c2ccc(F)cc2)c1,13%
12,CCC[C@H]1CN(CCS(C)(=O)=O)C[C@@H]1NC(=O)c1ccn(C)n1,61.2%
13,CN(Cc1cccc(F)c1)C(=O)CN1CCOC(Cn2cncn2)C1 (stereo not given),37.9%
14,CN(Cc1ccccc1)C(=O)CN1CCCC(Cn2cncn2)C1 (stereo not given),-25.9%
15,O=C(NS(=O)(=O)c1cnn(-c2ccccc2F)c1)c1ccoc1,-17.4%
16,c1csc(-c2noc(C3CCCOC3)n2)c1 (stereo not given),-31%
17,Cc1ccccc1CCC(=O)N1CCCC(c2cc(C(N)=O)[nH]n2)C1 (stereo not given),11.9%
18,CN(C)CCN1CCO[C@@H]2CN(C(=O)c3cccs3)CC[C@@H]2C1,15.9%
19,Cc1c(C)n(CC(O)CN2CCN(CCO)CC2)c2c(Cl)cccc12 (stereo not given),28.6%
20,CNC(=O)c1cc2c(nc1NCC(C)C)CCN(CC1CC1)CC2,86.7%
21,CCc1ccc(C(=O)N2CCN(CCO)CC2)o1,-13.5%
22,O=C(c1cc(F)ccc1O)N1CCN(C(=O)C2CCC2)CC1,6.11%
23,CN(C)c1ncccc1NC(=O)C1CN(Cc2ccccc2)CCO1 (stereo not given),85.1%
24,COc1ccnc(N2CCN(CC(=O)N3CCC(C)CC3)CC2)n1,-22.9%
25,CN(Cc1ccc(F)cc1)C(=O)NCC1(N2CCOCC2)CCSC1 (stereo not given),36.8%
26,Cc1nn2c(N3CCC(O)CC3)cc(-c3ccccc3)nc2c1C,41.8%
27,CCc1noc(CN2CCN(C(=O)COC)CC2)n1,25.6%

row,Structure (SMILES),INHIBITION
1,O=C(O)c1cccnc1CN(Cc1ccsc1)C1CC1,87.5%
2,CC(=O)N1CC2(CCCN2Cc2ccc(Cl)cc2)Cc2ccccc21 (stereo not given),46.6%
3,CCc1cc2c(N3CCCC(c4cc(C(N)=O)[nH]n4)C3)ncnc2s1 (stereo not given),55%
4,COc1ncnc2c1CCN(Cc1nccs1)CC2,-20.1%
5,Cn1cccc1C(=O)N1CCC2(CCN(C(=O)c3cccnc3)C2)CC1,37.6%
6,Cc1ccc(CN(C)C(=O)c2scnc2C)cc1,-11.19%
7,CN1CCOCC2(CCCN(C(=O)c3cnccn3)C2)C1 (stereo not given),18.3%
8,c1cncc(CN2CCC3(COCCN(C4CCOCC4)C3)C2)c1 (stereo not given),17.5%
9,CC(Nc1cccc(CN2CCOC2=O)c1)C(=O)NC(=O)NC(C)(C)C (stereo not given),3.75%
10,CC(=O)N1CCCc2ccc(S(=O)(=O)N3CCCCC3C)cc21 (stereo not given),54.4%
11,CC(C)CNC(=O)[C@H]1C[C@H]2CN(Cc3cccnc3)C[C@@H]1O2,65.9%
12,Cc1cc(O)n(-c2ccccc2Cl)c(=O)c1C#N,50.4%
13,COC(=O)C(NC(=O)c1ccc(C)cc1C)c1cccnc1 (stereo not given),42.4%
14,Cc1ccnc(C2COCCN2C)n1 (stereo not given),8.905%
15,CC(=O)N1CCN(c2cc(CCNC(=O)C(C)C)nc(C3CC3)n2)CC1,18.3%
16,N#Cc1cnc2cc(F)cc(F)c2c1NC1CCN(CC(N)=O)CC1,-71.1%
17,CC(=O)N1CCCC1c1cccc(NCc2ccccc2F)n1 (stereo not given),64.1%
18,Cc1cc(CN2CCC3(CC2)COC(COCC2CC2)C3)no1 (stereo not given),22.2%
19,CCN(CC)c1nc(C)cc(C(=O)Nc2cccc(C(N)=O)c2)n1,25.3%
20,CC(C)c1nc(C(=O)N2C[C@@H]3CC[C@H]2CN(C2CCOCC2)C3)cs1,44.8%
21,CCOC(=O)N1CCN(c2nc(CCN)nc3sc(C)c(C)c23)CC1,90.7%
22,O=C(N1CCCCC1)N1CCN(CC(O)c2ccc(F)cc2)CC1 (stereo not given),9.25%
23,Cc1cncc(C(=O)N2CCO[C@H]3[C@H](Oc4ccccn4)CC[C@@H]32)c1,72.9%
24,Cn1c(CN2CCOCC2)cc(=O)c(O)c1CN1CCOCC1,5.58%
25,CN(C(=O)CNc1ccc(C#N)cc1)C1CCN(c2ccccn2)CC1,11.2%
26,Cn1c(=O)oc2cc(S(=O)(=O)N3CCC(c4ccccc4)C3)c(Cl)cc21 (stereo not given),55%
27,CC(C)CN1CC[C@H]2OCC[C@@H](C(=O)N3CCCO3)[C@@H]2C1,47.9%

row,Structure (SMILES),INHIBITION
1,CN(C)CCCNC(=O)C1CC(=O)N(c2n[nH]c3cccc(F)c23)C1 (stereo not given),14.6%
2,COCc1cc(N(C)CCC(O)c2ccccc2)n2nccc2n1 (stereo not given),-27.3%
3,COCCn1cc2c(n1)C(CNS(C)(=O)=O)OCC2 (stereo not given),-31%
4,O=C(c1ccco1)N1CC[C@@H](N2CCOCC2)[C@@H]1Cc1ccncc1,24.1%
5,CC(=O)N1CCc2c(nc(N(C)C)nc2NCCCn2ccnc2)C1,18.4%
6,O=C1CCC2(CCC(NCc3ccsc3)CC2)N1Cc1ccccc1 (stereo not given),29.7%
7,O=C(C1CCCCO1)N1CCc2ncnc(NCCO)c2CC1 (stereo not given),25.8%
8,O[C@H]1CN(c2nc(-c3ccccc3)no2)C[C@@H]1N1CCOCC1,-22.7%
9,COc1ccc(NC(=O)CSc2nc(C)cc(C)n2)cn1,-5.69%
10,Cc1nc(CN2CCCC(N(C)CCc3cccs3)C2)no1 (stereo not given),3.47%
11,CN(C)CCN1CCO[C@H]2CN(C(=O)c3ccsc3)C[C@H]21,6.67%
12,COc1ccc(CN2CCCN(c3cc(C(N)=O)ccn3)CC2)cc1,-18.7%
13,c1ccc(-c2nnc(CN3CCOC(Cn4cccn4)C3)o2)cc1 (stereo not given),0.914%
14,c1cc2c(cc1CN1CCCC3(CCOC3)C1)OCO2 (stereo not given),25.4%
15,CCN1Cc2cc(F)ccc2N(CC(O)C(F)(F)F)CCC1=O (stereo not given),47.2%
16,CCOCCC(=O)N1CCCN(c2ccccc2C)CC1,15.2%
17,CC(=O)N1CCC(c2nccnc2Oc2ccccc2)CC1,39.2%
18,CC(C(=O)N1CCCN(c2ccc(C#N)cc2)CC1)n1cccn1 (stereo not given),10%
19,Cc1cc(-n2cccn2)ccc1CN1CCOCC(CN(C)C)C1 (stereo not given),62.2%
20,O=C(Cc1ccccn1)N1CCc2nc(-c3cnccn3)nc(O)c2C1,5.69%
21,O=c1ccc2c(n1Cc1cccnc1)CCN(CC1CCOC1)CC2 (stereo not given),-5.63%
22,Cn1cc(C(=O)N[C@H]2CN(Cc3nccs3)[C@@H]3CCCO[C@H]23)cn1,-8.94%
23,CCn1c(C)nc2cc(NC(=O)CC3CCCCO3)ccc21 (stereo not given),27.5375%
24,O=C1CC(c2ccncc2)C2(CCN(C(=O)c3ccc[nH]3)CC2)N1 (stereo not given),33.5%
